# Source: PubChem BioAssay (EPA / NIEHS)
# Records with an inconclusive call do not appear. The source made the active and inactive calls. How the source made its calls, unless noted: active means hit-call score of the fitted dose curve at least 0.9, where 1 is the maximum; inconclusive means response in the unintended direction; inactive means score below 0.9.
# Key:
# [1] = CEETOX_H295R_ESTRADIOL_noMTC: CeeTox H295R High-throughput Steroidogenesis Assay for Estradiol, maximum tolerated concentration (MTC) filtered results only (AID 2283919; active means hit-call score of the fitted dose curve at least 0.9, where 1 is the maximum; inactive means score below 0.9); details: actives raise or lower the signal
# Outline: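 Readout: dansyl-derivatized estradiol quantified by LC-MS/MS in medium from H295R cells dosed 48 h (0.1% DMSO) following 48 h forskolin (10 uM) prestimulation. Gain or loss of signal fitted against DMSO; no MTC filtering applied.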
# [2] = CEETOX_H295R_PROG_noMTC: CeeTox H295R High-throughput Steroidogenesis Assay for Progesterone (PROG), maximum tolerated concentration (MTC) filtered results only (AID 2283920; active means hit-call score of the fitted dose curve at least 0.9, where 1 is the maximum; inactive means score below 0.9); details: actives raise or lower the signal
# Outline: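 Progesterone secreted into medium was measured by HPLC-MS/MS after MTBE extraction, following 48 h chemical exposure (0.1% DMSO) of forskolin-prestimulated (10 uM, 48 h) H295R adrenal cells. Gain or loss fitted against DMSO; no MTC filtering.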
# [3] = CEETOX_H295R_ESTRONE_noMTC: CeeTox H295R High-throughput Steroidogenesis Assay for Estrone, maximum tolerated concentration (MTC) filtered results only (AID 2283921; active means hit-call score of the fitted dose curve at least 0.9, where 1 is the maximum; inactive means score below 0.9); details: actives raise or lower the signal
# Outline: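 Estrone in spent medium, quantified by tandem MS following dansyl chloride derivatization, after 48 h chemical exposure (0.1% DMSO) of forskolin-prestimulated (10 uM, 48 h) H295R cells; concentrations not MTC-filtered, bidirectional fit against DMSO.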
# [4] = molecular target: PGR (gene 5241) (UniProt P06401); assay: TOX21_PR_BLA_Followup_Antagonist_ratio: Tox21 HEK293 Progesterone Receptor (PR) Antagonism Beta-lactamase Follow-Up Assay, Ratio (AID 2283934);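 further: PR-UAS-bla HEK293T cells stimulated with 1 nM R5020 agonist for 16 hr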
# PGR (gene 5241), sequence (P06401 whole entry, looked up): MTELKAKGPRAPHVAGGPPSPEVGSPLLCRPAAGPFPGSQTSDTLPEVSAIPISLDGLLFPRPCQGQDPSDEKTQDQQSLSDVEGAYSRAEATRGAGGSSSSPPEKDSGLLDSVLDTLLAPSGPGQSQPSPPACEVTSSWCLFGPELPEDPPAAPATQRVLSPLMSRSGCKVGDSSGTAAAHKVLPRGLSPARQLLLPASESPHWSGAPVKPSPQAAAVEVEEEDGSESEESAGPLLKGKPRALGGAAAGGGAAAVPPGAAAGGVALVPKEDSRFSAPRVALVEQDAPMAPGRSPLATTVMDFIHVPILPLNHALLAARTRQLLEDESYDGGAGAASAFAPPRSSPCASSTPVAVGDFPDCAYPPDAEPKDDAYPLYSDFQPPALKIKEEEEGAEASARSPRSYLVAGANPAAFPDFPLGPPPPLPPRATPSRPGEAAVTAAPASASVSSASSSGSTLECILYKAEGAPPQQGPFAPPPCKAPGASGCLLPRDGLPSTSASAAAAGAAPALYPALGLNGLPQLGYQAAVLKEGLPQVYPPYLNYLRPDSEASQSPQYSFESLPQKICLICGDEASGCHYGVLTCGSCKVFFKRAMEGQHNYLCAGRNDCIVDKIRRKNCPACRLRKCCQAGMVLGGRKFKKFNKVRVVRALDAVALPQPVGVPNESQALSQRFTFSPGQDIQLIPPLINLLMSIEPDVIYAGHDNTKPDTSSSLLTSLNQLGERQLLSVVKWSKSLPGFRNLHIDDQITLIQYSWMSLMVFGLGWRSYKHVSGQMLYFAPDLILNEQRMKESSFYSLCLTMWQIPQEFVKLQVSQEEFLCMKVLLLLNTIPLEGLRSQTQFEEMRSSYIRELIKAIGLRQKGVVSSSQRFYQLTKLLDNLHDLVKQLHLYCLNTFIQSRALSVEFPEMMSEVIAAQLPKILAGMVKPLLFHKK
# Outline: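 Measured in PR-UAS-bla HEK293T cells co-treated with compound and 1 nM promegestone for 16 hr; beta-lactamase ratio read after 2 h FRET substrate loading, with parallel CellTiter-Glo cytotoxicity.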
# [5] = TOX21_PR_BLA_Followup_Agonist_viability: Viability Assessment in the Tox21 HEK293 Progesterone Receptor (PR) Agonism Beta-lactamase Follow-Up Assay (AID 2283935);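 further: signal loss means lower viability so actives are cytotoxic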
# Outline: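 Viability is read as CellTiter-Glo luminescence, where loss of signal indicates cytotoxicity. The cells are PR-UAS-bla HEK293T given compounds for 16 hr at 37C and 5% CO2, in the same wells used for the bla readout.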
# [6] = TOX21_PR_BLA_Followup_Antagonist_viability: Viability Assessment in the Tox21 HEK293 Progesterone Receptor (PR) Antagonism Beta-lactamase Follow-Up Assay (AID 2283936);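 further: cells exposed to compound with R5020 agonist for 16 h; hits lower the luminescence signal meaning cytotoxicity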
# Outline: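 PR-UAS-bla HEK293T cells in medium with 2% charcoal-stripped FBS were treated with compounds plus R5020 for 16 hr at 37C. After the beta-lactamase read, CellTiter-Glo was added to the same wells and luminescence read after 30 min at room temperature.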
# [7] = CEETOX_H295R_CORTISOL_noMTC: CeeTox H295R High-throughput Steroidogenesis Assay for Cortisol, maximum tolerated concentration (MTC) filtered results only (AID 2283916; active means hit-call score of the fitted dose curve at least 0.9, where 1 is the maximum; inactive means score below 0.9); details: actives raise or lower the signal
# Outline: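 Cortisol secretion measured by LC-MS/MS after 48 h chemical treatment (final 0.1% DMSO) of forskolin-primed (10 uM, 48 h) H295R cells; gain or loss fitted relative to DMSO, without maximum-tolerated-concentration filtering.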
# [8] = CEETOX_H295R_CORTIC_noMTC: CeeTox H295R High-throughput Steroidogenesis Assay for Corticosterone (CORTIC), maximum tolerated concentration (MTC) filtered results only (AID 2283917; active means hit-call score of the fitted dose curve at least 0.9, where 1 is the maximum; inactive means score below 0.9); details: actives raise or lower the signal
# Experimental: CEETOX_H295R is a cell-based, multiplexed-readout assay that uses H295R, a human adrenal gland cell line, with measurements taken at 48 hours after chemical dosing in a 96-well plate.CEETOX_H295R_CORTIC_noMTC is one of 12 assay component(s) measured or calculated from the CEETOX_H295R assay (11 hormones and 1 viability assay). It is designed to make measurements of hormone induction, a form of inducible reporter, as detected with absorbance signals by HPLC-MS-MS technology. The concentrations for these components have not been pre-filtered for the maximum tolerated concentration (MTC) based on the MTT assay (_noMTC).Data from the assay component CEETOX_H295R_CORTIC_noMTC was analyzed into 1 assay endpoint. This assay endpoint, CEETOX_H295R_CORTIC_noMTC, was analyzed with bidirectional fitting relative to DMSO as the negative control and baseline of activity. […]
# Cell culture and media preparation procedures were conducted in accordance with OECD Test No. 456 guidelines, with minor modifications. […] For steroid quantification, media samples were shipped to OpAns, LLC (Durham, NC) on dry ice, and samples were thawed to room temperature prior to liquid-liquid extraction. […] Steroid hormones were separated by HPLC, eluted using a reverse phase C18 gradient with electrospray positive ionization, followed by quantification by tandem mass spectrometry (MS/MS). […]
# [9] = CEETOX_H295R_DOC_noMTC: CeeTox H295R High-throughput Steroidogenesis Assay for DOC, maximum tolerated concentration (MTC) filtered results only (AID 2283918; active means hit-call score of the fitted dose curve at least 0.9, where 1 is the maximum; inactive means score below 0.9); details: actives raise or lower the signal
# Outline: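 11-Deoxycorticosterone secreted by human adrenal H295R cells quantified by HPLC-MS/MS after 48 h chemical exposure (0.1% DMSO), following 48 h 10 uM forskolin prestimulation. Concentrations not filtered by MTT-derived MTC; bidirectional fitting.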
# [10] = molecular target: PGR (gene 5241) (UniProt P06401); assay: TOX21_PR_BLA_Followup_Agonist_ratio: Tox21 HEK293 Progesterone Receptor (PR) Agonism Beta-lactamase Follow-Up Assay, Ratio (AID 2283933)
# Outline: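 Ratio-based beta-lactamase reporter signal after 16 hr compound treatment of PR-UAS-bla HEK293T cells at 37C. Substrate loading lasted 2 hr at room temperature.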
smiles,measurement,setting,value
O=C(Nc1ccc2c(O)c(N=Nc3ccc(N=Nc4ccc(S(=O)(=O)O)cc4)cc3)c(S(=O)(=O)O)cc2c1)c1ccccc1,outcome,[1],inactive
same,outcome,[2],inactive
same,outcome,[3],inactive
CCCOC(=O)c1c(Cl)c(Cl)c(Cl)c(Cl)c1C(=O)OCCC,AC50,[4],9.87 µM (active)
same,outcome,[5],inactive
same,outcome,[6],inactive
CC=Cc1ccc(OC)c(OC)c1,outcome,[7],inactive
same,AC50,[8],39.5 µM (active)
same,outcome,[9],inactive
O=C(Nc1ccc2c(c1)Cc1ccccc1-2)C(F)(F)F,outcome,[10],inactive
same,AC50,[4],19.6 µM (active)
same,outcome,[5],inactive
same,outcome,[6],inactive
C=C1CC[C@H](O)C/C1=C/C=C1\CCC[C@]2(C)[C@@H]([C@H](C)/C=C/[C@H](C)C(C)C)CC[C@@H]12,outcome,[4],inactive
same,outcome,[6],inactive
C=C[Si]1(C)O[Si](C)(C=C)O[Si](C)(C=C)O[Si](C)(C=C)O1 (stereo not drawn),outcome,[7],inactive
same,outcome,[9],inactive
same,outcome,[2],inactive
CCOC(=O)C(C#N)=C(c1ccccc1)c1ccccc1,AC50,[4],15.2 µM (active)
same,outcome,[5],inactive
same,outcome,[6],inactive
COc1ccc(OC)c(N=Nc2c(O)ccc3ccccc23)c1,outcome,[7],inactive
same,outcome,[8],inactive
same,outcome,[9],inactive
same,outcome,[2],inactive
O=c1c(O)c(-c2ccc(O)cc2)oc2cc(O)cc(O)c12,AC50,[4],43.7 µM (active)
same,outcome,[5],inactive
Clc1ccc(C(c2ccccc2Cl)C(Cl)Cl)cc1 (stereo not drawn),AC50,[4],11 µM (active)
same,outcome,[5],inactive
same,outcome,[6],inactive
N#Cc1ccc(CC(=O)c2cccc(C(F)(F)F)c2)cc1,AC50,[4],46.1 µM (active)
same,outcome,[5],inactive
same,outcome,[6],inactive
